Data on two molecules can be found in patent US20180258417, “RAPID CHARACTERIZATION OF CAS ENDONUCLEASE SYSTEMS, PAM SEQUENCES AND GUIDE RNA ELEMENTS” (PIONEER HI-BRED INTERNATIONAL, INC., published 2018).

The target of assay [1] is T1, Blat Cas9 (Brevibacillus laterosporus SSP360D4).
T1 chain: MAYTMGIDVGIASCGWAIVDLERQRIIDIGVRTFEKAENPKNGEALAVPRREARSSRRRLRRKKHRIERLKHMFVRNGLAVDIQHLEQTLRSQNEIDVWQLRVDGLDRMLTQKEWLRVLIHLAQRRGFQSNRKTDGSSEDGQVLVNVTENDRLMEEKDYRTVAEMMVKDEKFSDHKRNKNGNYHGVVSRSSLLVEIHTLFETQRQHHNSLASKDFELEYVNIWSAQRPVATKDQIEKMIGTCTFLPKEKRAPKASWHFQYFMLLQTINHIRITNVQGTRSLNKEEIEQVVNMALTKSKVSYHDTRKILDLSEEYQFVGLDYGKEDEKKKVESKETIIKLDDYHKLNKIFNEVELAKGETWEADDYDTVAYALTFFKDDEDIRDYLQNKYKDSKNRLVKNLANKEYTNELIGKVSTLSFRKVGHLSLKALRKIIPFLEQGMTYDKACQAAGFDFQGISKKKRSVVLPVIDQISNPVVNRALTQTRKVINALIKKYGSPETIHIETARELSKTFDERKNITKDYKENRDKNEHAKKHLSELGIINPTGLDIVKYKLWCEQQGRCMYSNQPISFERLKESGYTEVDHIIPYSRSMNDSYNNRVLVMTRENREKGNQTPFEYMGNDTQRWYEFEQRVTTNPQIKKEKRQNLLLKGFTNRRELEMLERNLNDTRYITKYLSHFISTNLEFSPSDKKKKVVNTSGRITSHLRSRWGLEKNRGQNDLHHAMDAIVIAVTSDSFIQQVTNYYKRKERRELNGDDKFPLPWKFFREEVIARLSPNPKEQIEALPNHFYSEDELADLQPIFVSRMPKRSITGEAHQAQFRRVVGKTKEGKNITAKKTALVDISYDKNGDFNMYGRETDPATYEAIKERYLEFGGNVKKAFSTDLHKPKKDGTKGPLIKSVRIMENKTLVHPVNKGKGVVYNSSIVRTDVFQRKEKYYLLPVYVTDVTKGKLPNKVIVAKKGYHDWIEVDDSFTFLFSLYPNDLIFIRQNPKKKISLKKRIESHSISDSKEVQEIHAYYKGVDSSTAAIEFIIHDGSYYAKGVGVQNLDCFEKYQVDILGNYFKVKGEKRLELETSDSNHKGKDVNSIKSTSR
Briefly: cleavage_in_vitro; PAM position 7 A to C; 10 mM MgCl2, 15 C. The following applies: tags: C-terminal His (pBAD24-CHis). An excerpt: (§1) To validate the PAM specificity for Blat Cas9, plasmids were engineered to contain mutations ([…] (reference), […], […], […], […], […] with mutations shown in bold and underlined, FIG. 39) in the most conserved residues of the PAM immediately downstream of a 20 base pair region matching the variable targeting domain T1 (SEQ ID NO: 141). In vitro cleavage reactions with the various PAM sequences were initiated by mixing supercoiled plasmid DNA with pre-assembled Blat Cas9-sgRNA complex (1:1 v/v ratio) at 15° C. The final reaction mixture contained 3 nM plasmid, 50 nM Cas9, 10 mMTris-HCl (pH 7.5 at 37° C.), 100 mM NaCl, 1 mM DTT and 10 mM MgCl2 in a 100 μI reaction volume. Aliquots were removed at timed intervals and quenched with phenol/chloroform. The aqueous phase was mixed with 3× loading dye solution (0.01% (w/v) bromophenol blue and 75 mM EDTA in 50% (v/v) glycerol) and reaction products analyzed by agarose gel electrophoresis. The amount of supercoiled (SC) form was evaluated by densitometric analysis of ethidium bromide stained gels using the software ImageJ. Values of reaction rate constants were obtained as described by Szczelkun, et al., (2014) Proc. Natl. Acad. Sci. USA 111:9798-9803). Replacement of the C nucleotide at the 5th position abolished plasmid DNA cleavage confirming its key role in Blat Cas9 PAM recognition (FIG. 39).

The target of assay [2] is T1, Blat Cas9. Kind of assay: cleavage_in_vitro; PAM position 8 A to C; 10 mM MgCl2, 15 C. The following applies: tags: C-terminal His (pBAD24-CHis).
Excerpt: as §1

B1: Blat sgRNA direct ; T1 + GTCCCGCA PAM (ssRNA ; dsDNA)
RNA: GGGCGCUAAAGAGGAAGAGGACAGCUAUAGUUCCUUACUGAAAGGUAAGUUGCUAUAGUAAGGGCAACAGACCCGAGGCGUUGGGGAUCGCCUAGCCCGUUUUUACGGGCUCUCCCCAUAUUCAAAAUAAUGACAGACGAGCACCUUGGAGCAUUUAUUUCCGAGGUGCUUUUUUUU
DNA 1: CGCTAAAGAGGAAGAGGACAGTCCCGCA
DNA 2: TGCGGGACTGTCCTCTTCCTCTTTAGCG
modifications: [NONE]
For B1, the “cleavage rate decrease vs reference PAM” value with Blat Cas9 [1] came out at 43 fold decrease in rate.

B2: Blat sgRNA direct ; T1 + GTCCCGAC PAM (ssRNA ; dsDNA)
RNA: GGGCGCUAAAGAGGAAGAGGACAGCUAUAGUUCCUUACUGAAAGGUAAGUUGCUAUAGUAAGGGCAACAGACCCGAGGCGUUGGGGAUCGCCUAGCCCGUUUUUACGGGCUCUCCCCAUAUUCAAAAUAAUGACAGACGAGCACCUUGGAGCAUUUAUUUCCGAGGUGCUUUUUUUU
DNA 1: CGCTAAAGAGGAAGAGGACAGTCCCGAC
DNA 2: GTCGGGACTGTCCTCTTCCTCTTTAGCG
B2 came in with a binding signal with Blat Cas9 [2] of 12 fold decrease in rate.
